Data as given in PubChem BioAssay AID652054 (National Center for Advancing Translational Sciences (NCATS), 2013).
The campaign covered roughly 360,000 compounds. About 9,100 (2.5%) were called active. Not shown: some 4% with an inconclusive outcome. This excerpt belongs to a sample that is enriched for actives. A number with no mark means an inactive call. Rule as the data show it: active = max response below about -50%; inconclusive = no clear call, values can overlap the other calls; inactive = above that.

molecular target: D(3) dopamine receptor (Homo sapiens) (UniProt P35462); experiment: qHTS of D3 Dopamine Receptor Antagonist: qHTS; settings: D3R cells, DiscoveRx beta-arrestin luminescence, antagonist mode; hits give low values
Outline: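 Cells expressing the human receptor were seeded at 1500 cells/well, incubated overnight at 37 degrees C in 5% CO2, then exposed to library compounds with dopamine controls for 90 minutes at 37 degrees C before luminescent detection.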
% is scaled to controls: 0 for no effect and ±100 for the full control effect.

Chain of D(3) dopamine receptor (Homo sapiens) (P35462 whole entry, looked up): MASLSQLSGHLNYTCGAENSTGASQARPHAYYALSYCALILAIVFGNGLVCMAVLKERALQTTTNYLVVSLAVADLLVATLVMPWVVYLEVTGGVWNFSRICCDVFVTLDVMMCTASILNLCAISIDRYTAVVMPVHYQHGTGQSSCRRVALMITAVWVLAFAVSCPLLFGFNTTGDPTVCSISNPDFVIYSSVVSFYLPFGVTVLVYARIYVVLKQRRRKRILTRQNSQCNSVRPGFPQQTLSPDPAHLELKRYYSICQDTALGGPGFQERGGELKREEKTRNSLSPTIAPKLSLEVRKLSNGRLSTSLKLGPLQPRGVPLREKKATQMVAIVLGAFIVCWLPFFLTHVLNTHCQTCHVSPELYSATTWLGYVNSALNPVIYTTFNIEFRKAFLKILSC

| SMILES | max response, negative = inhibition |
| --- | --- |
| O=S(=O)(c1ccc(OCC(O)CN2CCN(c3ccccc3Cl)CC2)cc1)N1CCOCC1 (stereo unspecified) | -73% (active) |
| COC(=O)c1ccccc1N=NNc1ccc([N+](=O)[O-])cc1 | 8.12% |
| COc1ccc(-n2nnc3c(=O)n(CC(=O)N4CCC(Cc5ccccc5)CC4)cnc32)cc1 | -29.9% |
| CC(C)(C)c1ccc(C(=O)N2CCC(C(=O)N3CCCCC3)CC2)cc1 | 7.98% |
| CCOC(=O)C1(C)CCCN(C(=O)c2ccc(N(C)C)cc2)C1 (stereo unspecified) | 3.97% |
| CC(C)Cc1nc(Nc2ccc(S(=O)(=O)N3CCCC3)cc2)c2nnn(Cc3ccccc3)c2n1 | -27.2% |
| COc1ccc(C(=O)O)cc1S(=O)(=O)NC1CCN(Cc2ccccc2)CC1 | 8.04% |
| COC(=O)CCCCC1=CCC2C(=O)C=C(O)C2C1 (stereo unspecified) | 0% |
| CNc1cnc(-c2cc(OC)c(OC)c(OC)c2)cn1 | 1.16% |
| CCC(C(=O)NC1CCCC1)N(C(=O)Cn1nnc(-c2ccc(C)o2)n1)c1ccc(OC)c(OC)c1 (stereo unspecified) | 8.45% |
| COc1ccc2nc(-c3ccccn3)ccc2c1 | -12.3% |
| C[C@H](NC(=O)CC[C@H]1O[C@@H](n2ccc(=O)[nH]c2=O)[C@H](O)[C@@H]1O)c1cccc2ccccc12 | -12.4% |
| Cc1ccc(Cc2c(-c3ccccc3)nc3ccc(Cl)cn23)cc1 | 5.55% |
| CCCCCn1nnnc1-c1nc2cc3ccccc3cc2[nH]c1=O | -8.12% |
| N#Cc1ccc(-c2ccc3nccn3c2)cc1 | 21.2% |
| COc1ccc(-c2cc(NC=O)c3ncc(-c4ccccc4)n3c2)cc1OC | -15.4% |
| COc1ccccc1/C=C/CN1CCC(CO)(Cc2ccccc2)CC1 | -76.1% (active) |
| Cc1ccc(CN2CCN(c3ccccc3Cl)CC2)o1 | -75.6% (active) |
| Cc1ccc2nc(-c3ccccc3)c(CC3CCCCC3)n2c1 | -9.93% |
| C#Cc1ccc(NC(=O)C2(C)CCN2C(=O)Cc2ccc(-c3ccccc3)cc2)cc1 (stereo unspecified) | 4.18% |
| COc1ccc(C(CNC(=O)c2ccc(OCc3cscn3)cc2)N2CCCC2)cc1 (stereo unspecified) | -19.8% |
| COc1ccc(NC(=O)C2Cc3c(-c4cccc(NC(C)=O)c4)ccnc3O2)cc1OC (stereo unspecified) | 0% |
| NC(=O)NC(CC(=O)NNC(=O)c1ccccn1)c1ccc(Cl)cc1 (stereo unspecified) | -12.6% |

| SMILES | max response, negative = inhibition |
| --- | --- |
| CN(Cc1ccccc1)C(=O)c1cccc(C(=O)N(C)Cc2ccccc2)c1 | -13% |
| CCOc1cc(C)c(S(=O)(=O)NCc2ccccn2)cc1C | 4.2% |
| O=C(NCCCN1CCCCCC1)C1CC(=O)N(C2CCCC2)C1 (stereo unspecified) | 10.5% |
| Cc1ccccc1S(=O)(=O)NC(=O)C1(C)CCN1C(=O)C1(c2ccc(Cl)cc2)CC1 (stereo unspecified) | 4.07% |
| COc1cccc(S(=O)(=O)NCc2ccc(C(=O)NCc3ccccn3)cc2)c1 | 8.72% |
| Cc1cccc(C(=O)NC(=S)N(C)C2CCCCC2)c1 | -4.93% |
| COC(=O)C1=C(C)N(C)C(=O)NC1c1ccc([N+](=O)[O-])o1 (stereo unspecified) | -10.8% |
| O=C(NCCNc1ccc([N+](=O)[O-])cc1Cl)c1ccccc1F | -0.899% |
| Nc1ncnc2c1ncn2[C@@H]1O[C@H](C(=O)NCC(F)(F)F)[C@@H](O)[C@H]1O | 14.5% |
| CC(C=Cc1ccccc1)=NNS(=O)(=O)c1ccc([N+](=O)[O-])cc1 | -22% |
| CCc1ccc(NC(=O)N2CCc3ccccc3C2)cc1 | -11% |
| O=Cc1cn(CCOc2ccc(F)cc2)c2ccccc12 | 25% |
| COc1ccc(NC(=O)C[C@H]2C(=O)N(CCc3ccccc3)C[C@@H]2C)cc1 | 1.09% |
| CN(Cc1ccccc1F)c1cc2c(c3c1ccn3C)C1CCC2O1 (stereo unspecified) | -29.6% |
| COc1ccc2[nH]cc(/C=C(/C#N)S(=O)(=O)c3ccccc3)c2c1 | -50.9% (active) |
| CCOP(=O)(OCC)C(Cc1ccccc1)N=C(c1ccccc1)c1ccccc1 (stereo unspecified) | -6.96% |
| COc1ccc(C(C)C)cc1-c1ccc2nncn2c1 | -20% |
| O=S(=O)(c1ccc(Br)cc1)c1nc(-c2ccccc2)oc1N1CCOCC1 | -1.47% |
| CN(c1ccccc1)S(=O)(=O)c1ccc(C(=O)NCc2cccnc2)cc1 | -14.9% |
| COc1ccc(C(C)(C)C)cc1NC(=O)CCN1C(=O)C2CCCCC2C1=O (stereo unspecified) | 4.26% |
| COCOCCn1cc(CN2CCS(=O)(=O)N(Cc3ccc(-c4ccccc4)cc3)C(CC(C)C)C2=O)nn1 (stereo unspecified) | 13% |
| CCOC(=O)[C@]12CCC=C1N(Cc1ccco1)C(=O)[C@H](CC(=O)NCc1cccc(C(F)(F)F)c1)C2 | -18.6% |
| CCCCNC(=O)C[C@@H]1C[C@@]2(C(=O)OC)CC(C)(C)CC=C2N(Cc2ccco2)C1=O | 22.3% |

| SMILES | max response, negative = inhibition |
| --- | --- |
| CCN1CCN(C(c2cccnc2)c2cc(Cl)c3cccnc3c2O)CC1 (stereo unspecified) | -91.7% (active) |
| Cc1cc(=O)oc2cc(NC(=O)C3CC(=O)N(Cc4ccccc4)C3)ccc12 (stereo unspecified) | -60.6% (active) |
| O=C(NCC(O)c1nc2ccccc2[nH]1)c1ccc(Br)cc1 (stereo unspecified) | -3.7% |
| CCCc1c(C)nc2scc(-c3ccc(Cl)cc3)n2c1=O | 3.72% |
| O=C(CSc1nnc(-c2cccnc2)n1Cc1ccco1)c1ccc(Cl)c(Cl)c1 | 25.5% |
| O=C1c2ccccc2C(c2nc3ccccc3[nH]2)N1c1ccccc1 (stereo unspecified) | 6.4% |
| Cc1ccc(Cn2c(C)c(C(=O)NCc3ccccc3C(F)(F)F)sc2=O)cc1 | 11.8% |
| COc1ccc(CC(N)c2csc(NC(=O)NC(c3ccccc3)c3ccccc3)n2)cc1 (stereo unspecified) | -20.6% |
| O=c1c2ccccc2ncn1CCCCOc1ccccc1F | -15.9% |
| COc1ccccc1CN(C)c1nnnn1-c1ccccc1 | 6.89% |
| CC1(Cc2cccc(C#N)c2)C(=O)Nc2ccc(-c3cccc(C(F)(F)F)c3)cc21 (stereo unspecified) | 19.7% |
| CN(C)CCCn1c(=O)n(Cc2ccccc2)c(=O)c2c3c(sc21)CCCCC3 | -52.1% (active) |
| Cc1cc(C(=O)NC2CCN(Cc3ccccc3)CC2)n[nH]1 | -81.2% (active) |
| CCOc1cc(/C=N/NC(=O)c2ccncc2)cc(Br)c1O | 2.27% |
| CC(=O)Nc1ccc(S(=O)(=O)N2CCN(CCCOc3cc(C)ccc3C)CC2)cc1 | 15.6% |
| CCCCNC(=O)OC1CC2CC1[C@H]1CCCCN1C2=O (stereo partly specified) | 2.26% |
| COc1ccccc1CNC(=O)CCn1c(=O)sc2ccccc21 | -166% (active) |
| CN(C)C(CNC(=O)c1cccc(S(=O)(=O)N2CCc3ccccc3C2)c1)c1ccccc1 (stereo unspecified) | -80.6% (active) |
| S=C(Nc1ccc(Br)cc1)NC1CCN(Cc2ccccc2)CC1 | -58.1% (active) |
| CCN1CCN(c2nc(Nc3cccc(F)c3)nc(N)c2[N+](=O)[O-])CC1 | -76.5% (active) |
| Nc1cc(=O)c2[nH]cnc2[nH]1 | 15.5% |
| NS(=O)(=O)c1ccc(CNC(=O)c2cc(S(=O)(=O)N3CCOCC3)ccc2N2CCCC2)cc1 | 0% |
| CC(C)c1ccc(CC(=O)N2CCC2(C)C(=O)NS(=O)(=O)c2ccc(C(C)(C)C)cc2)cc1 (stereo unspecified) | 22.2% |

| SMILES | max response, negative = inhibition |
| --- | --- |
| CCN(CCN(C)C)C(=O)c1ccc2nc(C)c(N(C)C(=O)CCc3ccccc3)n2c1 | 14.8% |
| COCC1CCN(C(=O)C2CCC(=O)N(Cc3cccc(C(F)(F)F)c3)C2)CC1 (stereo unspecified) | -5.12% |
| COc1ccccc1C(=O)NC(CCSC)C(=O)N1CCN(C/C=C/c2ccccc2)CC1 (stereo unspecified) | -14% |
| CCc1nc2ccc(C(=O)N3CCN(S(=O)(=O)CC)CC3)cn2c1N(C=O)CCC(C)C | -18.9% |
| Cc1ccc(Cl)c(OCC(=O)N2CCc3ccccc3C2)c1 | 1.13% |
| COc1ccccc1C(=O)Nc1ccc(NC(=O)c2ccco2)c(C)c1 | 2.58% |
| OC(COc1ccc2c(c1)CCC2)CN1CCN(c2cccc(Cl)c2)CC1 (stereo unspecified) | 0% |
| COCCNc1nc(Nc2ccccc2Cl)c2sc(-c3ccccc3)cc2n1 | 14.1% |
| CC(Nc1nc(N2CCN(CCO)CC2)nc2ccccc12)c1ccccc1 (stereo unspecified) | 0% |
| Cc1ccc(-c2c[n+](CC(=O)Nc3ccccc3)c3n2CCC3)cc1 | -65.6% (active) |
| Cc1ccc(C(=O)N/C(=C/c2cccnc2)C(=O)O)cc1 | 0% |
| Cc1cccc(N(C(=O)Cn2nnc(-c3ccc(C)o3)n2)C(C(=O)NC2CCCC2)c2ccncc2)c1 (stereo unspecified) | 12.8% |
| CC(C)Oc1ccc(CN2CCC2(C)C(=O)NCc2ccc(C(F)(F)F)cc2)cc1 (stereo unspecified) | 30.5% |
| COc1ccc(N)cc1NC(=O)CN1CCOCC1 | 60.4% |
| CCOC(=O)C(NC(C)=O)C(=O)Nc1ccc(OC)cc1 (stereo unspecified) | -11.9% |
| COc1cc(CNCCN(C)C)ccc1OCc1c(F)cccc1Cl | -51.3% (active) |
| CCC(C)NCCOCCOc1ccc(Br)cc1C (stereo unspecified) | -71.5% (active) |
| CCN1C(=S)N[C@@H](CCc2ccccc2)[C@H](C(=O)OC)[C@H]1C | -63% (active) |
| Fc1ccc(Cn2nnnc2C(c2cccs2)N2CCCCCC2)cc1 (stereo unspecified) | 10.3% |
| O=C(Cc1csc(Nc2nc(=S)[nH]c3ccccc23)n1)NCCCN1CCN(c2cccc(Cl)c2)CC1 | -83.7% (active) |
| CC(C)(COC(=O)Nc1ccccc1)COC(=O)Nc1ccccc1 | -25.8% |
| Cc1nc2c(OCc3ccc(Cl)cc3)cccn2c1N(C)Cc1cccs1 | -0.327% |
